The values that follow come from the supplement of paper PMC6555819.

Common to all, as to test: PBM binding z-score (relative to random genomic background probes); higher = stronger binding; sequences stand for … in GC…GCGATTGACAGCGTAGAATGAAGG
The test system of assay [1] is FXR:RXRa (NR concentration 270 nM, RXRa partner concentration 90 nM). The method in brief:
(§1)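 Random background probes are the reference for binding z-scores. These scores derive from regression-normalized fluorescence on custom Agilent 4×180K protein-binding microarrays incubated 1 h with ligand-free nuclear receptor dimers. Binding was detected with antibodies against each partner (one per run).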

The test system of assay [2] is LXRa:RXRa (NR concentration 270 nM, RXRa partner concentration 90 nM). The procedure, abridged:
as §1

Assay [3] concerns LXRa homodimer (NR concentration 270 nM). The method in brief:
as §1

Assay [4] deals with LXRb:RXRa (NR concentration 270 nM, RXRa partner concentration 90 nM). The method in brief: as §1
For assay [5], the system named is LXRb homodimer (NR concentration 270 nM). The procedure, abridged: as §1
For assay [6], the system named is PPARa:RXRa (NR concentration 270 nM, RXRa partner concentration 90 nM). The procedure, abridged: as §1
In assay [7] the test system is PPARg:RXRa (NR concentration 180 nM, RXRa partner concentration 90 nM). The method in brief:
as §1

In assay [8] the test system is PPARg:RXRa 270nM:90nM, anti-RXR (NR concentration 270 nM, RXRa partner concentration 90 nM). The procedure, abridged: as §1
The test system of assay [9] is PPARg:RXRa 30nM:10nM, anti-RXR (NR concentration 30 nM, RXRa partner concentration 10 nM). The procedure, abridged:
as §1

Assay [10] has as its system PPARg:RXRa 90nM:30nM, anti-RXR (NR concentration 90 nM, RXRa partner concentration 30 nM). The method in brief: as §1
Assay [11] concerns PPARg:RXRa DBDmut IVT, anti-RXR (DBD mutation: RXRa K156A/R161A, NR concentration 270 nM, RXRa partner concentration 90 nM). The procedure, abridged: as §1
Assay [12] deals with PPARg:RXRa IVT, anti-PPARg (NR concentration 270 nM, RXRa partner concentration 90 nM). The method in brief:
as §1

Assay [13] has as its system PPARg DBDmut:RXRa IVT, anti-PPARg (DBD mutation: PPARg1 K132A/R137A, NR concentration 270 nM, RXRa partner concentration 90 nM). The method in brief:
as §1

Assay [14] has as its system PPARg DBDmut IVT, anti-PPARg (DBD mutation: PPARg1 K132A/R137A, NR concentration 270 nM). The procedure, abridged: as §1
The subject of assay [15] is PPARg homodimer (NR concentration 180 nM). The procedure, abridged:
as §1

The subject of assay [16] is PXR:RXRa (NR concentration 270 nM, RXRa partner concentration 90 nM). The procedure, abridged: as §1
In assay [17] the test system is PXR homodimer (NR concentration 270 nM). The method in brief: as §1
Assay [18] relates to RARa:RXR (NR concentration 270 nM, RXRa partner concentration 90 nM). The procedure, abridged: as §1
The subject of assay [19] is RARa homodimer (NR concentration 270 nM). The procedure, abridged: as §1
In assay [20] the test system is RARb:RXRa (NR concentration 270 nM, RXRa partner concentration 90 nM). The procedure, abridged: as §1

As to CGAAATAGGTCATTGACAGGACAGTGAATAGTAA, the PBM binding z-score was 6.1 in [1]; 5.06 in assay [2]; 1.3 in assay [3]; 3.58 in assay [4]; 0.828 in [5]; 5.64 in assay [6]. Further, the PBM binding z-score in assay [7] was 6.83; in assay [8], 6.73; in assay [9], 4.21; in assay [10] it was 6.12; in assay [11], 7.51; in [12] it was 7.87. Besides, the PBM binding z-score was determined as 3.54 in assay [13]; 2.18 in assay [14]; 3.02 in assay [15]; 3.03 in assay [16]; 0.444 in assay [17]; 4.06 in assay [18]. The PBM binding z-score was determined as 1.24 in assay [19] and 4.3 in assay [20].

With CCTACTGGGCCACGAAAGGTCATTCATTCAGTGA, the PBM binding z-score worked out at 3.89 in [1]; 5.43 in assay [2]; 6.05 in assay [3]; 4.47 in assay [4]; 0.659 in assay [5]; 4.73 in assay [6]. For the same sequence, the PBM binding z-score in assay [7] was 4.8; in assay [8], 5.02; in assay [9], 1.88; in assay [10], 4.42; in [11] it was 5.95; in assay [12], 5.87. The PBM binding z-score turned out to be 1.4 in assay [13]; 0.0477 in [14]; 3.21 in assay [15]; 5.7 in [16]; 2.12 in assay [17]; 5.5 in assay [18]. Moreover, the PBM binding z-score in assay [19] amounted to 1.45; in assay [20] it was 4.15.

As for TCGAGTAGGTTACCAATAGGGCATTCAGCTTTCT, the PBM binding z-score in assay [1] was 0.215; in assay [2], 2.16; in assay [3], -0.0808; in [4], 0.671; in assay [5], -1.16; in [6] it was 1.36. The PBM binding z-score was found to be 0.697 in [7]; 1.32 in assay [8]; 1.08 in [9]; 1.1 in assay [10]; 3.28 in assay [11]; 2.9 in assay [12]. Further, the PBM binding z-score in [13] is -0.0313; in [14], 0.193; in [15], -0.151; in [16], 0.391; in assay [17] it was -0.656; in assay [18], 0.441. For the same sequence, the figures for the PBM binding z-score in assay [19] and in assay [20] were -0.367 and 1.08, respectively.

For CGTCCAAGTTCAATGCTAGGTCAGTGAAAGCATT, the PBM binding z-score came out at 3.05 in [1]; 3.56 in [2]; 2.36 in [3]; 1.92 in [4]; 0.297 in assay [5]; 2.42 in assay [6]. For the same sequence, the PBM binding z-score in assay [7] is -0.0137; in [8], 0.79; in assay [9], -0.404; in assay [10] it was 0.397; in assay [11] it was 0.331; in assay [12] it was 0.878. Further, the PBM binding z-score was 0.0119 in assay [13]; 0.59 in assay [14]; 2.95 in assay [15]; 4.21 in [16]; 4.73 in [17]; 3.6 in assay [18]. Also, the values for the PBM binding z-score in assay [19] and in assay [20] were 1.33 and 3.79, respectively.

With TATACAGGGTCAAAGGCCAGAGAACGAATGTCGA, the PBM binding z-score in assay [1] was determined as 6.59; in [2] it was 6.22; in assay [3], 2.13; in [4], 4.88; in assay [5] it was 2.25; in assay [6] it was 6.02. Also, the PBM binding z-score worked out at 8.23 in [7]; 7.5 in assay [8]; 5.41 in assay [9]; 7.34 in [10]; 2.4 in [11]; 4.67 in assay [12]. Further, the PBM binding z-score in [13] stood at 1.74; in assay [14] it was 1.99; in assay [15] it was 2.58; in [16] it was 4.27; in assay [17] it was 0.698; in [18], 6.02. Also, the PBM binding z-score in [19] amounted to 1.1; in assay [20], 4.27.

Consider ACATACAGGTGATGAAGGTAACTCAGGCTATCAT, for which the PBM binding z-score was 0.328 in assay [1]; 0.419 in assay [2]; 0.233 in assay [3]; 0.198 in [4]; -0.055 in [5]; 0.484 in assay [6]. Besides, the PBM binding z-score in assay [7] was determined as 1.06; in assay [8] it was 0.534; in [9] it was 0.477; in [10], 0.425; in assay [11] it was 1.27; in assay [12], 1.16. The PBM binding z-score amounted to 1.17 in [13]; 0.566 in assay [14]; 0.36 in assay [15]; 0.132 in assay [16]; 0.441 in assay [17]; 0.745 in assay [18]. Besides, the results for the PBM binding z-score in assay [19] and in assay [20] were 0.688 and 0.588, respectively.

Regarding TCATATAGGTAATACAGGTGAAAGCCGGCATCTA, the PBM binding z-score in assay [1] is 0.854; in assay [2], 1.36; in assay [3] it was 0.571; in [4], 1.21; in [5], -0.105; in [6], 1.96. The PBM binding z-score in [7] was 1.68; in [8], 2.68; in assay [9], 3.73; in [10], 3.35; in assay [11] it was 3.7; in [12], 3.6. The PBM binding z-score in assay [13] stood at 1.75; in assay [14] it was 1.32; in assay [15], 1.14; in assay [16] it was 0.985; in assay [17] it was 0.433; in assay [18] it was 1.36. In addition, the PBM binding z-score in assay [19] turned out to be 0.756; in assay [20], 0.757.
